Assay outcomes deposited in PubChem BioAssay by National Center for Advancing Translational Sciences (NCATS).
Only some compounds are listed: those with a hit (about 12% of all), similar ones and a draw of the others.
TDP1 inh – qHTS Assay for Inhibitors of Tyrosyl-DNA Phosphodiesterase (TDP1); Tyrosyl-DNA phosphodiesterase 1 (Homo sapiens), Q9NUW8; recombinant TDP1, AlphaScreen DNA substrate cleavage; Potency, µM (series often up to 130 µM), without a hit: at the highest dose activity change, negative = inhibition, hits mostly inhibitors; actives 0.28% (n = 350,000); AID 485290, 2010; further: on the % scale 0 is the no-effect control and ±100 the full control effect; nearly all actives have a fitted effect of over 40% in size
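Tdp1 1 nM final; 15 min RT w/ cpd; substrate 15 nM, 5 min; beads 10 ug/ml, 10 min; AlphaScreen read. Neg ctrl: no enzyme.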
HP1b chromo inh – HTS for Inhibitors of HP1-beta Chromodomain Interactions with Methylated Histone Tails. Potency, µM (series often up to 114 µM), for inactives: at the top dose activity change, negative = inhibition, usual class: inhibitors. Chromobox protein homolog 1 (Homo sapiens), P83916. AlphaScreen HP1-beta / biotin-H3K9me3 peptide binding. actives 0.56% (n = 390,000); further: nearly all actives have a fitted effect of over 70% in size
Target sequence (P83916 whole entry, looked up): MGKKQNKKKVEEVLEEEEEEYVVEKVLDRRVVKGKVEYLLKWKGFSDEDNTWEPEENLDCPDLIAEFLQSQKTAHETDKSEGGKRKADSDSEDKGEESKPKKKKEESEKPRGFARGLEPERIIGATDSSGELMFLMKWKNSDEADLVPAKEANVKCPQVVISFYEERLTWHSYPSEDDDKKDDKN
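AlphaScreen: HP1-beta (50 nM) preformed 30 min with biotin-H3(1-18)K9me3 peptide (50 nM) in PBS pH 7.4, 0.01% Tween-20. Compound added for 30 min at RT, then streptavidin donor/nickel chelate acceptor beads (10 ug/mL) for 30 min.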
BAZ2B block – qHTS Assay for Inhibitors of BAZ2B | Bromodomain adjacent to zinc finger domain protein 2B (Homo sapiens), Q9UIF8 | AlphaScreen BAZ2B-H3K14Ac peptide displacement | Potency, µM (top dose mostly 114 µM), for the others: at the top dose activity change, negative = inhibition, most hits filed as inhibitors | actives 4.4% (n = 360,000) | AID 504333, 2011; further: on the % scale 0 is the no-effect control and ±100 the full control effect; nearly all actives have a fitted effect of over 60% in size
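Protein-peptide AlphaScreen: BAZ2B 50 nM, b-H3K14Ac 50 nM, 1x PBS pH 7.4 + 0.01% Tween-20. Preincubation 30 min RT; cpd 30 min RT (top 110 uM); beads 20 min RT, light-protected.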
JMJD2A Tudor – qHTS Assay for Inhibitors of JMJD2A-Tudor Domain | AID 504339, 2011 | Lysine-specific demethylase 4A (Homo sapiens), O75164 | actives 4.4% (n = 390,000) | AlphaScreen JMJD2A-Tudor / H3K4me3 peptide binding | Potency, µM (series often up to 114 µM), without a hit: top-dose activity change, negative = inhibition, hits mostly inhibitors; further: on the % scale 0 is the no-effect control and ±100 the full control effect; nearly all actives have a fitted effect of over 50% in size
Sfp PPTase inh – qHTS Assay for Inhibitors of Bacillus subtilis Sfp phosphopantetheinyl transferase (PPTase) | Biochemical Sfp PPTase activity, qHTS | Potency, µM, for the others: largest response in the series, negative = inhibition, actives largely listed as inhibitors | AID 1490, 2009 | actives 3.5% (n = 310,000) | 4'-phosphopantetheinyl transferase ffp (Bacillus subtilis), Q9F4F7;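 further: the enzyme is Sfp with the accession as filed and its product quenches rhodamine fluorescence; 0% = enzyme reaction without inhibitor and -100% = no enzyme wells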
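Step 1, compound plus 15 nM Sfp-PPTase, 15 min, room temperature. Step 2, add rhodamine-CoA (5 uM) and BHQ-2-YbbR (12.5 uM). Step 3, read 525/598 nm fluorescence at 0 and 30 min.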
G9a inh – qHTS Assay for Inhibitors of Histone Lysine Methyltransferase G9a; Histone-lysine N-methyltransferase EHMT2 (Homo sapiens), Q96KQ7; G9a H3K9 monomethylation, AlphaScreen, 2 h; Potency, µM (top dose mostly 102 µM), without a hit: top-dose activity, negative = inhibition, usual class: inhibitors; actives 8.8% (n = 350,000); AID 504332, 2011; further: on the % scale 0 is the no-effect control and ±100 the full control effect; nearly all actives have a fitted effect of over 75% in size
Target sequence (Q96KQ7 913-1193 limits assumed): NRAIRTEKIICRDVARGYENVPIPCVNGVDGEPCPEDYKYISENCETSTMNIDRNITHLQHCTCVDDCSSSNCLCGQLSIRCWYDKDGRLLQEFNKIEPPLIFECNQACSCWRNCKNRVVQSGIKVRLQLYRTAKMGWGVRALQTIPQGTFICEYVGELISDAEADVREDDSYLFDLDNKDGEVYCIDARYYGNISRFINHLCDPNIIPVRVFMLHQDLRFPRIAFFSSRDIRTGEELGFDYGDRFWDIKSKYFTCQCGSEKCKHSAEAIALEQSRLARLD
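Methyltransferase reactions run at room temperature for 2 h (20 nM enzyme, 500 nM biotin-H3K9 peptide, 20 uM SAM) after a 15 min compound preincubation; product detected by AlphaScreen beads and anti-H3K9me1 antibody.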
An asterisk follows results filed as active; [ ] = remark or other dose. The call rests on the fitted dose curve; in most records, active means well fitted curve in the direction sought with a large enough effect; inconclusive means small, poorly fitted or top-dose-only effect, or another doubt; inactive means no such curve, though single readings can be large; an effect the other way counts as inactive or inconclusive. Potency means the concentration at half of the fitted maximal effect.

Screening COc1ccc(NC(=S)NC(=O)/C=C/c2ccco2)c(OC)c1 returned HP1b chromo inh -4%, BAZ2B block -24%, JMJD2A Tudor inconclusive, Sfp PPTase inh -15% and G9a inh 13%[0.501 µM].
`Cc1ccc(NC(=O)C(C)Sc2nnc(C)n2C)cc1` (stereo not given) gave HP1b chromo inh 19%, BAZ2B block inconclusive, JMJD2A Tudor -4%, Sfp PPTase inh 71µM* and G9a inh -21%[0.501 µM].
CCn1c(C(=O)N2CCC(C(=O)NCc3ccc4c(c3)OCO4)CC2)cc2sccc21 was read as TDP1 inh 5%, HP1b chromo inh 13%, BAZ2B block -36%, JMJD2A Tudor inconclusive, Sfp PPTase inh 3% and G9a inh 45µM*.
`CCCC(=O)Nc1ccc2nc(SCC(=O)Nc3nccs3)sc2c1` gave TDP1 inh -3%, HP1b chromo inh -10%, BAZ2B block inconclusive, JMJD2A Tudor 79µM*, Sfp PPTase inh -13% and G9a inh inconclusive.
O=C(CCl)N1CCN(S(=O)(=O)c2ccc3c(c2)CCC3)CC1 was read as TDP1 inh 1%, HP1b chromo inh 38%, BAZ2B block 5%, JMJD2A Tudor -11% and G9a inh 19%[2.33 µM].
O=C(O)c1ccc(Cl)c(S(=O)(=O)N2CCCC2)c1 was read as TDP1 inh 50µM*, HP1b chromo inh 27%, BAZ2B block -22%, JMJD2A Tudor -6%, Sfp PPTase inh 13% and G9a inh inconclusive.
Screening CCOC(=O)c1c(NC(=O)CSc2cn(CCNC(=O)c3ccccc3OC)c3ccccc23)sc2c1CCC2 returned TDP1 inh 5%, HP1b chromo inh 33%, BAZ2B block -20%, JMJD2A Tudor -33% and G9a inh -6%[59 µM].
O=C1OC(c2ccccc2)/C(=C(/O)c2ccccc2)C1=O (stereo not given) was read as TDP1 inh -8%, HP1b chromo inh 0%, BAZ2B block 0%, JMJD2A Tudor 35µM*, Sfp PPTase inh -10% and G9a inh -8%[12.7 µM].
For COc1cc(OC)c(/C=N/N2CCN(c3ccccc3OC)CC2)c(OC)c1 the results were TDP1 inh 9%, HP1b chromo inh -2%, BAZ2B block inconclusive, JMJD2A Tudor inconclusive, Sfp PPTase inh 6% and G9a inh -13%.
Screening COc1cccc(Nc2nc3cc(Cl)c(Cl)cc3nc2-n2nc(C)cc2C)c1 returned TDP1 inh 2%, HP1b chromo inh 20%, BAZ2B block 4%, JMJD2A Tudor -6% and G9a inh -18%[59 µM].
For CC(C)Cc1cc(C(=O)Nc2sc3c(c2C#N)CCC3)no1 the results were TDP1 inh -7%, HP1b chromo inh 5%, BAZ2B block 5%, JMJD2A Tudor -4%, Sfp PPTase inh 56µM* and G9a inh 45µM*.
For COc1ccc(N(C(=O)Cn2nnc3ccccc32)C(C(=O)NCc2ccccc2)c2ccc(F)cc2)cc1 (stereo not given) the results were TDP1 inh 2%, HP1b chromo inh 15%, BAZ2B block -2%, JMJD2A Tudor -3% and G9a inh 6%[59 µM].
`Clc1cccc(-n2ncc3c(NCCC4=CCCCC4)ncnc32)c1` gave TDP1 inh 0%, HP1b chromo inh 10%, BAZ2B block 5%, JMJD2A Tudor -7% and G9a inh -8%[59 µM].
Screening COc1ccc(Nc2nc(-c3ccc(OC)cc3)cs2)cc1 returned TDP1 inh 3%, HP1b chromo inh 28%, BAZ2B block -1%, JMJD2A Tudor -1%, Sfp PPTase inh -6% and G9a inh -27%.
